Screening results (PubChem)
HP1b chromo inh: blocks HP1-beta chromodomain binding to methylated histone tails; P83916; AlphaScreen HP1-beta / biotin-H3K9me3 peptide binding; Potency, µM (highest dose often 114 µM), actives largely listed as inhibitors; 0.56% of 390,000 active; AID 540317; note: nearly all actives have a fitted effect of over 70% in size
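AlphaScreen: HP1-beta (50 nM) preformed 30 min with biotin-H3(1-18)K9me3 peptide (50 nM) in PBS pH 7.4, 0.01% Tween-20. Compound added for 30 min at RT, then streptavidin donor/nickel chelate acceptor beads (10 ug/mL) for 30 min.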
12-LOX inh: blocks human arachidonate 12S-lipoxygenase; P18054; purified 12hLO, xylenol orange hydroperoxide absorbance; Potency, µM (doses to about 108 µM), actives largely listed as inhibitors; 1.1% of 580,000 active
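Purified human 12hLO (150 nM final) in 25 mM Hepes, 0.01% Triton X-100, pH 7.0 was preincubated 15 min at room temperature with compound. Then 40 uM arachidonic acid was added, 30 min. Hydroperoxide was read by Fe-XO absorbance ratio 573/405 nm.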
Sfp PPTase inh: inhibitors of Bacillus subtilis Sfp phosphopantetheinyl transferase | Potency, µM, most hits filed as inhibitors | 3.5% of 310,000 active | Biochemical Sfp PPTase activity, qHTS | Q9F4F7 | AID 1490;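 note: the enzyme is Sfp with the accession as filed and its product quenches rhodamine fluorescence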
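Step 1, compound plus 15 nM Sfp-PPTase, 15 min, room temperature. Step 2, add rhodamine-CoA (5 uM) and BHQ-2-YbbR (12.5 uM). Step 3, read 525/598 nm fluorescence at 0 and 30 min.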
BAZ2B block: inhibitors of human BAZ2B bromodomain. AlphaScreen BAZ2B-H3K14Ac peptide displacement. Potency, µM (titrated, usually from 114 µM), hits mostly inhibitors. 4.4% of 360,000 active. AID 504333; note: nearly all actives have a fitted effect of over 60% in size
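Inhibition is scored as reduced AlphaScreen emission. The BAZ2B/b-H3(5-23)K14Ac complex (50 nM each) in PBS pH 7.4, 0.01% Tween-20 meets compound (up to 110 uM) for 30 min at RT before bead addition.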
G9a block: G9a (human) methyltransferase inhibition. Potency, µM (doses to about 102 µM), actives largely listed as inhibitors. Q96KQ7. AID 504332. G9a H3K9 monomethylation, AlphaScreen, 2 h. 8.8% of 350,000 active; note: nearly all actives have a fitted effect of over 75% in size
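Readings reflect AlphaScreen signal from monomethyl-H3K9 antibody detection. HMT at 20 nM; substrate b-H3K9 500 nM; cofactor SAM 20 uM; 2 h RT reaction; compounds tested as titrations in qHTS with 15 min preincubation.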
JMJD2A Tudor inh: blocks the human JMJD2A Tudor domain; O75164; AlphaScreen JMJD2A-Tudor / H3K4me3 peptide binding; 4.4% of 390,000 active; Potency, µM (top dose mostly 114 µM), most hits filed as inhibitors; note: nearly all actives have a fitted effect of over 50% in size
Target sequence (O75164 whole entry, looked up, the tested form may be a part): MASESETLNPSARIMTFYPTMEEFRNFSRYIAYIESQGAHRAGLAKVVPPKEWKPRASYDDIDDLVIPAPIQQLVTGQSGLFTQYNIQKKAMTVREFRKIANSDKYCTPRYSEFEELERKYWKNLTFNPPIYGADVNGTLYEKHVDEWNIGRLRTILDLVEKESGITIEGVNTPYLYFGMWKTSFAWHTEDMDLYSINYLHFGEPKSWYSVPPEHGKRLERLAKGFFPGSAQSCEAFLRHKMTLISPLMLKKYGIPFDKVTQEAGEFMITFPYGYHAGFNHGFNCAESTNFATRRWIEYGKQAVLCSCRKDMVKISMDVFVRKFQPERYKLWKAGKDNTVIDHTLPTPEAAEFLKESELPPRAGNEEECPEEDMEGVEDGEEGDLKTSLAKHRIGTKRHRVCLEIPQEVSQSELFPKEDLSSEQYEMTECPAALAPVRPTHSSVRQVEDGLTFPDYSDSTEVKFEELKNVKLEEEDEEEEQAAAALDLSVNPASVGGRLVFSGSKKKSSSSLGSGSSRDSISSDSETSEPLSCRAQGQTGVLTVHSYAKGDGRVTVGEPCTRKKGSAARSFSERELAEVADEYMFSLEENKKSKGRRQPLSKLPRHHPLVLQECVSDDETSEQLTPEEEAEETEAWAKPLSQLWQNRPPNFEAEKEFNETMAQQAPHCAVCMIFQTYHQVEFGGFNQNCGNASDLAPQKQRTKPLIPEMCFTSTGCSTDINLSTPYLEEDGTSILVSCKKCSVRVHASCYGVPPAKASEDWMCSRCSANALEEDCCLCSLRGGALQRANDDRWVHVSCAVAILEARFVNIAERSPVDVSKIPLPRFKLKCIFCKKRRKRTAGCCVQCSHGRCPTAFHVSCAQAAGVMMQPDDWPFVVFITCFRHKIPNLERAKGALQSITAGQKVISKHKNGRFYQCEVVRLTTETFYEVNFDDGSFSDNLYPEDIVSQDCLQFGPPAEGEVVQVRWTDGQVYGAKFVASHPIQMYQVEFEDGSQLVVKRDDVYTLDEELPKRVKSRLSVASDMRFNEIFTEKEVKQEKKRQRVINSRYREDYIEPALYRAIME
A number is an active result; n = inactive; u = inconclusive; x = not tested or not shown; [ ] = remark or other dose. Compounds with a hit are over-represented: about 8.7% of the library has one in this group of screens. Calls come from the whole dose curve; as a rule, active = well fitted curve in the direction sought with a large enough effect; inconclusive = small, poorly fitted or top-dose-only effect, or another doubt; inactive = no such curve, though single readings can be large; an effect the other way counts as inactive or inconclusive.

SMILES | HP1b chromo inh | 12-LOX inh | Sfp PPTase inh | BAZ2B block | G9a block | JMJD2A Tudor inh
NC(=O)C(CC(=O)O)NC(=O)[C@@H]1CCCNc2c(I)cc([N+](=O)[O-])cc2C(=O)N[C@@H](CO)C(=O)N[C@@H](Cc2ccc(O)cc2)C(=O)N1 (stereo partly specified) | n | x | n | n | 50µM | u
Cc1ccc(S(=O)(=O)N2CCOCC2)cc1NC(=O)COC(=O)C1CCC1 | x | n | x | x | x | x
COc1cc(OC)c2ccc(=O)oc2c1C(CCN1CCCCC1)c1ccc(N(C)C)cc1 (stereo unspecified) | n | n | n | 40µM | u | 35µM
CC(C)N1C[C@H](O)C[C@H]1c1nnc2n1CCN(C(=O)c1ccsc1)C2 | x | n | x | x | x | x
S=c1[nH]nc(COc2ccccc2)n1/N=C/c1ccc(Br)s1 | n | u | n | n | 7.94µM | 56.2µM
COc1ccc(C(C#N)N2CCC(c3ccccc3)=N2)cc1 (stereo unspecified) | n | n | n | n | 35µM | n
O=C(OCC(=O)N1N=C(c2ccc(Cl)cc2)CC1c1ccco1)c1ccccc1O (stereo unspecified) | n | n | u | n | 18µM | n
CCOC(=O)c1ccc(-n2c(CC)nc3ccccc3c2=O)cc1 | x | x | n | n | n | x
Cc1cc(NC(=O)CSc2ccccn2)no1 | n | n | n | n | 44.7µM | n
COc1ccc(-c2csc(Nc3ccccn3)n2)cc1OC | n | u | n | 44.7µM | 50.1µM | u
COc1cccc2cc(C(=O)NNC(=O)c3ccc(Br)cc3)c(=O)oc12 | u | n | n | n | 45µM | 79µM
c1cncc(-c2nn3cnnc3s2)c1 | n | n | n | n | n | n
O=C1CCC(C(=O)OCc2ccccc2)N1 (stereo unspecified) | n | n | n | n | 6.3µM | n
CN(C)c1cccc(Oc2nnnn2[C@H]2CO[C@H]3[C@@H]2OC[C@@H]3NC(=O)c2cncnc2)c1 | x | n | x | x | x | x
Cn1cc(C(=O)c2ccc(Cl)cc2)cc1-c1nc2ccccc2n1C | n | n | n | u | x | 56µM
O=[N+]([O-])c1ccc(/C=N/N2CCN(c3ccncc3S(=O)(=O)N3CCCCC3)CC2)cc1 | n | n | n | n | n | n
O=C(c1cc(CN2CCOCC2)on1)N1CCC2(CC1)NCCc1c2[nH]c2ccccc12 | x | n | x | x | x | x
COc1cccc(/C=C2\SC(=S)N(CCCC(=O)N3CCCCC3)C2=O)c1 | u | n | n | 11.2µM | 25.1µM | 39.8µM
CC(C)C(NC(=O)c1ccc(Cl)cc1)C(=O)NCc1cnn(-c2ccccc2)c1 (stereo unspecified) | x | n | x | x | x | x
COc1ccc(C(=O)N2CCC3(CC2)NC(=O)N(Cc2ccc(F)cc2)C3=O)c(OC)c1 | x | n | x | x | x | x
O=C1CC(c2ccccc2)N(Cc2ccncc2)CCCN(C(=O)C2(c3ccccc3)CC2)CCN1 (stereo unspecified) | x | n | x | x | x | x
CC(C)(C)NC(=O)NC(=O)CSc1ncccn1 | n | n | n | n | n | n
Nc1nnc(-c2ccccc2Cl)s1 | n | u | u | n | 22µM | n
CSCC[C@H](NC(=O)NCc1ccccc1F)C(=O)O | n | n | n | n | 44.7µM | n
CC(=O)N1CCN(C[C@@H]2C=C(C)[C@H](Cc3nnc(-c4ccccc4F)o3)C[C@H]2C(C)C)CC1 | x | n | x | x | x | x
SMILES | HP1b chromo inh | 12-LOX inh | Sfp PPTase inh | BAZ2B block | G9a block | JMJD2A Tudor inh
Cc1ccc(C(=O)Cn2nnc(-c3cccs3)n2)cc1 | n | n | n | n | x | n
O=C(Nc1cccc(C(F)(F)F)c1)N1CC2CCCN2c2ccccc21 (stereo unspecified) | u | n | x | 28µM | u | 50µM
O=C(Nc1ccnn1C1CCN(Cc2ccc(OC3CCCC3)cc2)CC1)C1CC1 | x | 8.9µM | x | x | x | x
COc1ccc(CC(=O)N2CC[C@@H](CC(=O)O)[C@@H](CCN3CCC(C(N)=O)CC3)C2)cc1 | x | n | x | x | x | x
Cc1ccc(C(=O)N2CC(=O)Nc3ccc(F)cc3C2c2ccccc2)cc1 (stereo unspecified) | n | u | n | n | u | n
CCOC(=O)c1c(N)sc(C(N)=O)c1C | u | n | u | n | u | n
CCCCn1c(=N)n(CC(=O)c2ccc([N+](=O)[O-])cc2)c2ccccc21 | x | u | 56µM | n | 40µM | x
CCN1c2cc(C(=O)Nc3ccc(C)c(F)c3)ccc2C(=O)N2CCCCCC21 (stereo unspecified) | x | n | x | x | x | x
Cc1cc(C[C@@H]2COC[C@@H]2NC(=O)Cn2nc(C)n(-c3ccccc3)c2=O)on1 | x | n | x | x | x | x
CN(CCCC#N)CC1COc2ccccc2O1 (stereo unspecified) | x | n | x | x | x | x
O=C(Nc1ccc2nnc(-c3ccc(C(=O)N4CCSCC4)cc3)n2c1)C1CCC1 | x | n | x | x | x | x
CCN(CC)c1ccc(CN2CCC(C(=O)NCc3ccc(C)cc3)CC2)cc1 | u | u | n | n | x | 20µM
CC1CCCC(C)N1/N=C/c1ccccc1F (stereo unspecified) | u | u | 50µM | 50µM | 3.2µM | 3.2µM
CC(=O)C(C)Oc1ccc2c3c(c(=O)oc2c1)CCCC3 (stereo unspecified) | n | n | n | n | n | n
CC(C)c1ccc(N=Cc2c(O)c3ccccc3oc2=O)cc1 | n | n | 45µM | n | n | n
CCCC(C)C(=O)Nc1ccc(S(=O)(=O)N2CCCC2)cc1 (stereo unspecified) | n | n | n | n | 70.8µM | n
Cc1c(C(=O)N2CCC(c3nc4ccccc4o3)CC2)oc2ccc(Cl)cc12 | x | n | x | x | x | x
CC12CCC(C[N+](C)(CCC[N+](C)(C)C)C1)C2(C)C (stereo unspecified) | x | u | n | x | u | x
Cc1c(C(=O)O)sc2ccccc12 | x | n | x | x | x | x
CCc1noc(CC2CCOC3(CCN(S(=O)(=O)c4ccc(C(C)C)cc4)CC3)C2)n1 (stereo unspecified) | x | n | x | x | x | x
Cc1ccc(NC(=O)CN2C(=O)CCc3ccccc32)cc1C | n | n | x | 79µM | n | u
CS(=O)(=O)NCCCNc1ccc(Cl)cc1[N+](=O)[O-] | n | n | n | u | u | n
COc1ccc(N2CCN(c3nc(NCCc4ccc(OC)c(OC)c4)nc(OC)n3)CC2)cc1 | u | n | n | 40µM | 11µM | 25µM
O=C(/C=C/c1cccs1)NCc1cccs1 | n | n | x | x | x | n
Cc1[nH]c2ccc(C(=O)N3CCC(C(=O)NCC(C)(C)CN(C)C)CC3)cc2c1C | x | n | x | x | x | x
SMILES | HP1b chromo inh | 12-LOX inh | Sfp PPTase inh | BAZ2B block | G9a block | JMJD2A Tudor inh
CC(C)C(=O)NC(NC(=S)Nc1ccc(S(N)(=O)=O)cc1)C(Cl)(Cl)Cl (stereo unspecified) | n | n | n | n | 50µM | n
CCOc1cccc(C2/C(=C(/O)c3ccc4c(c3)CC(C)O4)C(=O)C(=O)N2Cc2ccncc2)c1 (stereo unspecified) | n | n | n | n | x | 22.4µM
CN(C)c1cc(-c2ccc(Br)cc2)oc(=O)c1Cl | n | n | n | u | 50.1µM | n
NC(=O)C(CC(=O)O)NC(=O)[C@@H]1CCCCNc2c(I)cc([N+](=O)[O-])cc2C(=O)N[C@@H](CO)C(=O)NCC(=O)N1 (stereo partly specified) | x | x | n | u | 28µM | x
O=C(NCc1ccccc1)N1CCC(O)(c2csc(CN3CCc4ccccc4C3)n2)CC1 | x | n | x | x | x | x
Cc1ccc2nc3sc(C(=O)N4CCCc5ccccc54)c(N)c3cc2c1 | n | n | n | n | 3.2µM | n
